# A selection: hits, their analogues and other compounds. The true share with any hit is near 7.5%.
# HCMV inh: qHTS Assay for inhibitors of the human cytomegalovirus (HCMV). actives 4.5% (n = 410,000). activity change, negative = inhibition, % at 57.5 µM. HFF cells, HCMV-luciferase reporter, 72 h; hits give low values. AID 1259415, 2018; in the data active = activity change below about -60%; inconclusive = no clear call, values can overlap the other calls; inactive = above about -39%
#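 HFF cells seeded 16 h at 37C, treated with compounds, infected with luciferase-reporter HCMV at MOI 1 PFU/cell; luciferase read at 72 h post infection, normalized to buffer-only and Salinomycin controls.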
# FMDV inh: High Throughput Screening for Foot and Mouth Disease Virus Antivirals | FMDV antiviral cell-based qHTS | Potency, µM (top dose mostly 57.9 µM), for inactives: top-dose activity change, negative = inhibition, usual class: inhibitors | actives 1.2% (n = 410,000); calls by dose curve; tested in HEK293T cells; also: read-out not given here; potency is read from the fitted curve at half-maximal effect; nearly all actives have a fitted effect of over 45% in size
# Giardia FBPA inh-1: qHTS Assay for Inhibitors of Fructose-1,6-bisphosphate Aldolase from Giardia Lamblia; A8B2U2; purified Giardia FBPA; Potency, µM (titrated, usually from 59.6 µM), for inactives: at the top dose activity, negative = inhibition, most hits filed as inhibitors; actives 0.71% (n = 290,000); AID 2451, 2010; also: potency is read from the fitted curve at half-maximal effect; nearly all actives have a fitted effect of over 55% in size
# Target sequence (A8B2U2 whole entry, looked up): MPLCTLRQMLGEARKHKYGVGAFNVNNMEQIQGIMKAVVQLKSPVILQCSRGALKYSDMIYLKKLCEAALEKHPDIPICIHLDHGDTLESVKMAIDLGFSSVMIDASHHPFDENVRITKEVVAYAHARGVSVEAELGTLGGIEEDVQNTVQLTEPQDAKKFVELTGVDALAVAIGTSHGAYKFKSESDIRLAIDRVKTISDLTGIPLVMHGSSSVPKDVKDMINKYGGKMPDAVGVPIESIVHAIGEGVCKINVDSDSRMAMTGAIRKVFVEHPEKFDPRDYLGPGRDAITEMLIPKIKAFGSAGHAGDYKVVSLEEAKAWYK
#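 Giardia FBPA (40 nM reagent) was preincubated 10 min at RT with compound (up to 57.5 uM final), then substrate plus GAPDH/TPI/NAD/arsenate coupling system with diaphorase/resazurin was added; resorufin fluorescence (525/598 nm) was read after 20 min.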
# Vaccinia mCherry: qHTS for Stage-Specific Inhibitors of Vaccinia Orthopoxvirus: mCherry Reporter Primary qHTS. Vaccinia virus mCherry reporter infection, fluorescence. Potency, µM (titrated, usually from 36.5 µM), without a hit: at the top dose activity change, negative = inhibition, most hits filed as inhibitors. actives 0.63% (n = 310,000); calls by dose curve; tested in A549 cells; also: potency is read from the fitted curve at half-maximal effect; nearly all actives have a fitted effect of over 35% in size
# HCV inhibitor: qHTS Assay for Inhibitors of Hepatitis C Virus (HCV) | Huh7.5.1 HCVcc-Cre infection, luciferase reporter, 44 h | Potency, µM (series often up to 41.8 µM), for inactives: top-dose activity change, negative = inhibition, usual class: inhibitors | actives 3.4% (n = 340,000); also: potency is read from the fitted curve at half-maximal effect
#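 Luciferase read-out (15 sec integration) after a 15 min room-temperature substrate step quantifies HCVcc-Cre infection. Cells, 1,000 per well, had compound added 4 h post-plating, then virus at ~0.5 moi, and were cultured 44 h.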
# Vaccinia Venus: qHTS for Stage-Specific Inhibitors of Vaccinia Orthopoxvirus: Venus Reporter Primary qHTS. AID 720580, 2013. Potency, µM (series often up to 36.5 µM), without a hit: top-dose activity change, negative = inhibition, usual class: inhibitors. Vaccinia virus Venus reporter expression, fluorescence. actives 0.46% (n = 330,000); calls by dose curve; tested in A549 cells; also: potency is read from the fitted curve at half-maximal effect; nearly all actives have a fitted effect of over 30% in size
# Giardia growth: qHTS Assay for Inhibitors of Fructose-1,6-bisphosphate Aldolase from Giardia Lamblia: Giardia lamblia growth inhibition; shares compounds with Giardia FBPA inh-1; Giardia lamblia trophozoite growth inhibition; Potency, µM (top dose mostly 57.5 µM), without a hit: top-dose activity change, negative = inhibition, hits mostly inhibitors; actives 5% (n = 1,500);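 also: potency is read from the fitted curve at half-maximal effect; trophozoites exposed to compound for 48 h at 37 °C; nearly all actives have a fitted effect of over 70% in size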
# Mammal cell tox: qHTS Assay for Inhibitors of Fructose-1,6-bisphosphate Aldolase from Giardia Lamblia: Mammalian cellular toxicity | shares compounds with Giardia FBPA inh-1 | mammalian cell viability counter-screen, qHTS | Potency, µM (highest dose often 57.5 µM), inactives show at the highest dose viability change, negative = toxicity, most hits filed as inhibitors | actives 4% (n = 1,500);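 also: Chinese hamster ovary cells used as mammalian cytotoxicity surrogate; viability measured as cellular ATP by luminescence; potency is read from the fitted curve at half-maximal effect; compound exposure lasted 48 h before reading; nearly all actives have a fitted effect of over 60% in size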
# Giardia FBPA inh-2: qHTS Assay for Inhibitors of Fructose-1,6-bisphosphate Aldolase from Giardia Lamblia: Primary screen confirmation. shares compounds with Giardia FBPA inh-1. purified Giardia aldolase enzyme activity, qHTS. Potency, µM (series often up to 57.5 µM), inactives show at the highest dose activity change, negative = inhibition, actives largely listed as inhibitors. actives 5% (n = 1,500); also: potency is read from the fitted curve at half-maximal effect; nearly all actives have a fitted effect of over 45% in size
# Rabbit aldolase: qHTS Assay for Inhibitors of Fructose-1,6-bisphosphate Aldolase from Giardia Lamblia: Rabbit FBPA Selectivity; Potency, µM (top dose mostly 57.5 µM), for the others: at the top dose activity, negative = inhibition, usual class: inhibitors; actives 4% (n = 1,500); AID 2794, 2010; shares compounds with Giardia FBPA inh-1; Rabbit muscle FBPA enzyme inhibition, selectivity counter-screen; also: potency is read from the fitted curve at half-maximal effect; nearly all actives have a fitted effect of over 60% in size
# GAPDH counter: qHTS Assay for Inhibitors of Fructose-1,6-bisphosphate Aldolase from Giardia Lamblia: Coupling assay counterscreen confirmation. shares compounds with Giardia FBPA inh-1. GAPDH coupling enzyme counterscreen, biochemical, qHTS. Potency, µM (doses to about 57.5 µM), for the others: at the highest dose activity change, negative = inhibition, usual class: inhibitors. actives 6% (n = 1,500); also: potency is read from the fitted curve at half-maximal effect; nearly all actives have a fitted effect of over 55% in size
# Numbers without * were called inactive; i = inactive; ? = inconclusive; nt = no result shown; ! = not confirmed by another sample; [ ] = remark or other dose. Unless noted, calls follow the shape of the dose curve; as a rule, active = well fitted curve in the direction sought with a large enough effect; inconclusive = small, poorly fitted or top-dose-only effect, or another doubt; inactive = no such curve, though single readings can be large; an effect the other way counts as inactive or inconclusive. % is scaled to controls: 0 for no effect and ±100 for the full control effect.
SMILES,HCMV inh,FMDV inh,Giardia FBPA inh-1,Vaccinia mCherry,HCV inhibitor,Vaccinia Venus,Giardia growth,Mammal cell tox,Giardia FBPA inh-2,Rabbit aldolase,GAPDH counter
Cn1cc(Br)c(C(=O)NC(=S)Nc2ccc(S(N)(=O)=O)cc2)n1,?,-9%,16µM*,0%,4%,-5%,-26%,10%,3%,9%,12%
Cc1cc(SCNC(=O)c2ccccc2)ncn1,-10,nt,14µM*,-11%,6%,-6%,?,-12%,2%,12%,11%
Cc1nc(Nc2nc(CSc3ccc(Cl)cc3)cc(=O)[nH]2)nc2ccccc12,-17,-15%,-2%,-13%,5%,-4%,nt,nt,nt,nt,nt
Cc1cc(NCc2ccccn2)n2ncc(-c3ccc(Cl)cc3)c2n1,-38,21%,-11%,-24%,?,-21%,nt,nt,nt,nt,nt
COc1ccc2nc(S(=O)Cc3ncc(C)c(OC)c3C)[nH]c2c1 (centres undefined),66,-21%,16µM*!,-1%,2.2µM*!,-17%,?,-20%,-17%,-10%,-9%
COC1CCCCC1Nc1ccc(C)c(C)c1 (centres undefined),-16,nt,20µM*,-16%,31%,-1%,15%[10.4 µM],16%,-6%,4%,3%
CCc1noc(C)c1C(=O)N(C)CC(=O)Nc1cccc(OC)c1,?,-4%,nt,nt,9%,nt,nt,nt,nt,nt,nt
COc1ccc(CN2CCN(C(=O)c3cccc(OC)c3OC)CC2)cc1OC,-22,0%,20µM*,-4%,10%,0%,12%,1%,8%,4%,8%
CS(=O)(=O)c1nc(S(=O)(=O)c2ccc(Cl)cc2)c(N2CCCCCC2)s1,?,33%,-5%,-21%,-2%,-4%,nt,nt,nt,nt,nt
Cc1cc(C)cc(NC(=O)C(NCC2CCCO2)c2ccccc2)c1 (centres undefined),-24,0%,16µM*,i,33%,-8%,-16%[10.4 µM],8%,-1%,6%,8%
C[C@H](NC(=O)[C@H]1N2C(=O)c3ccccc3C2SC1(C)C)C(=O)N1CCCCC1 (some centres undefined),-28,-11%,20µM*,nt,10%,nt,16%,6%,-14%,-11%,?
CCC(=O)OC1=C(C(C)=O)N(Cc2ccccc2)S(=O)(=O)c2ccccc21,8,-18%,nt,-3%,nt,-5%,nt,nt,nt,nt,nt
O=Nc1onc(-c2ccc([N+](=O)[O-])cc2)c1NO,-28,-21%,14µM*,-29%,14%,-11%,?,1%,-14%,-4%,16%

# Source: PubChem BioAssay
